We go through 47 compounds from PMC4336329 (PLoS ONE, 2015).

The structures appear in SMILES notation. Hit rate of the full screen: of about 310,000 compounds, about 14,000 (4.5%) showed an effect of 50% or more. The effect is printed as a negative number. Many of the other results were omitted from the sample, so strong results are more common in it than they were.
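Further: peak tail current of the secondary pulse compared with the same well before compound.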

The target in this experiment is human ether-à-go-go-related gene (hERG) potassium channel (human, UniProt Q12809). Description: primary screen, population patch clamp on CHO cells stably expressing hERG; higher = less effect of the substance.
Sequence of human ether-à-go-go-related gene (hERG) potassium channel (Q12809 whole entry, looked up): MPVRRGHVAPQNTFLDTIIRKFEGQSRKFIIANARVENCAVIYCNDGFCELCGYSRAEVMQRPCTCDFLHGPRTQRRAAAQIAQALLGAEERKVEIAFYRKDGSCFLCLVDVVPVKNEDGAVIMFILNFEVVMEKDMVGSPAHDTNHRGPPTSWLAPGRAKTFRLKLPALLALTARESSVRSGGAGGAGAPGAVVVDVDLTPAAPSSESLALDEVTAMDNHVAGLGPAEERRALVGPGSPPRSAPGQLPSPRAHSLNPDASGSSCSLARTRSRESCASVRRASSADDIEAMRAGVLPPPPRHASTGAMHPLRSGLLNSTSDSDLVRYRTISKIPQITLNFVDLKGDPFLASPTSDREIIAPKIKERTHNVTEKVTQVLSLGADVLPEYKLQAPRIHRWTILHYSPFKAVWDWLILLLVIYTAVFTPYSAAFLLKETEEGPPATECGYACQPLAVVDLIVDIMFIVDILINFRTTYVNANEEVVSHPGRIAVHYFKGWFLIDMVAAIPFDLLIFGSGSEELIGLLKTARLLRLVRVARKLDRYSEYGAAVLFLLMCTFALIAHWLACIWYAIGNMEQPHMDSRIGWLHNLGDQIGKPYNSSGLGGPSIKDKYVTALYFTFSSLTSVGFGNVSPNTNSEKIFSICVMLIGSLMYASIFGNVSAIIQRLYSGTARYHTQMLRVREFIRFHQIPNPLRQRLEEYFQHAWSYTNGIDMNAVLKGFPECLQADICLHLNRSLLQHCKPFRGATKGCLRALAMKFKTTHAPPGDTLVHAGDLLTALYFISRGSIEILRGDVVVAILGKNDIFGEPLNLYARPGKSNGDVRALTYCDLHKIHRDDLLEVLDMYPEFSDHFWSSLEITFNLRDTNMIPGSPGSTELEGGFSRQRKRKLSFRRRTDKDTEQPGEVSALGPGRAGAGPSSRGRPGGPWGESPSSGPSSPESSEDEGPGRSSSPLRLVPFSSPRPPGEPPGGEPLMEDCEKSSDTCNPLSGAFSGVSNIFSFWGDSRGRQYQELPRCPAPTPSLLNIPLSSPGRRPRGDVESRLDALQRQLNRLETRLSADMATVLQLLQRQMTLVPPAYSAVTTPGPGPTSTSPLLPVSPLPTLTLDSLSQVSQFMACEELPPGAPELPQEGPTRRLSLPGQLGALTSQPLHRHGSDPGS
Regarding `Cn1c(N2CCC(C(N)=O)CC2)nc2c1c(=O)n(Cc1ccc(Br)cc1)c(=O)n2C`, the “hERG current change (%, negative = inhibition) at 10uM” value was -57.3%.
Consider `CCn1c2ccccc2c2cc(/C=N/n3cnnc3)ccc21`, for which the “hERG current change (%, negative = inhibition) at 10uM” value came to -13.4%.
For `C#Cc1ccc([C@@H]2C=C(C(=O)Nc3ccccc3)O[C@H](OCC)[C@H]2CCCO)cc1`, the “hERG current change (%, negative = inhibition) at 10uM” value is -22.2%.
Turning to `CN1CCN(Cc2cc(C(C)(C)C)c(O)c(C(C)(C)C)c2)CC1`, the “hERG current change (%, negative = inhibition) at 10uM” value was -15.1%.
Take `CC(Oc1ccc(Cl)cc1)C(=O)N(C)CC(=O)Nc1ccc(N2CCOCC2)cc1` (centres unmarked): the “hERG current change (%, negative = inhibition) at 10uM” value is reported as 5.8%.
In the case of `CNC(=O)c1ccsc1NC(=O)CS(=O)(=O)c1ccc(Cl)cc1` it was -38.6%.
Turning to `CCN(CC(=O)Nc1ccc(C(=O)OC)cc1)C1CCCCC1`, the “hERG current change (%, negative = inhibition) at 10uM” value was -1.85%.
In the case of `NC(=O)c1ccc(-n2nnnc2SCC(=O)Nc2ccccc2)cc1` it was 14.3%.
As to `CCOC(=O)C1C(=O)NC(N2CCN(c3ccccc3)CC2)=NC1c1ccco1` (centres unmarked), the “hERG current change (%, negative = inhibition) at 10uM” value was determined as -5.81%.
As for `CCOC(=O)CNC(c1ccccc1)c1cc(Br)ccc1NC(=O)CCN1CCOCC1` (centres unmarked), the figure is -68%; as for `COCCCNC(=O)CC(NS(=O)(=O)c1ccc(Cl)cc1)c1ccc(OC)cc1` (centres unmarked), -0.0404%; as for `Cc1ccc(NC(=O)c2sc(Cl)nc2-c2ccccc2)cc1`, 18.2%.
In the case of `CC(C)c1csc(CN2CCC(CO)(Cc3ccccc3)CC2)n1` it was -9.39%; in that of `C=CCNC(=S)NCC1COc2ccccc2O1` (centres unmarked), 19.6%.
With `CC(C)C[C@H](NC(=O)C1CC(=O)N(c2ccc3c(c2)OCO3)C1)C(=O)NC1CCCCC1` (some centres unmarked), the “hERG current change (%, negative = inhibition) at 10uM” value is on record as 22.4%.
Turning to `CCC(CC)COC(=O)C(C#N)c1nc2ccccc2nc1N1CCOCC1` (centres unmarked), the “hERG current change (%, negative = inhibition) at 10uM” value is on record as -7.91%.
As for `CCN(c1ccccc1)S(=O)(=O)c1ccc(Cl)c(C(=O)N(CC2CCCO2)C2CCS(=O)(=O)C2)c1` (centres unmarked), the figure is -5.04%.
As to `O=C(N/C(=C/c1cccnc1)C(=O)N1CCOCC1)c1ccco1`, the “hERG current change (%, negative = inhibition) at 10uM” value was 6.59%.
With `Brc1ccc(-c2cnc3n2CCCC3)cc1`, the “hERG current change (%, negative = inhibition) at 10uM” value is listed as -34.2%.
Regarding `Cc1ccc(C)n1-c1nnc(N2CCC(C(=O)NCCCN3CC(C)CC(C)C3)CC2)s1` (centres unmarked), the “hERG current change (%, negative = inhibition) at 10uM” value was -17.7%.
Consider `Cc1cccc(N2CCN(S(=O)(=O)c3ccc4c(c3)CCC(=O)N4)CC2C)c1` (centres unmarked), for which the “hERG current change (%, negative = inhibition) at 10uM” value is reported as -8.91%.
With `CC(C)Cc1nnc(NC(=O)C2CC(=O)N(Cc3ccccc3)C2)s1` (centres unmarked), the “hERG current change (%, negative = inhibition) at 10uM” value is on record as 0.385%.
As for `COc1ccc(-n2c(Cc3cccn3C)nnc2SCC(=O)Nc2cc(C)cc(C)c2)cc1`, the figure is -52.4%; as for `CCOC(=O)c1sc(NC(=O)CSc2nc(C)cc(C(F)(F)F)n2)c(C#N)c1C`, 4.26%; as for `O=C(Nc1cccc(F)c1)Nc1ccc(Cl)cn1`, 7.51%.
For `CC(C)(C)OC(=O)N1CCC(c2c(C(=O)NCC3CCN(C4CCCC4)C3)cnn2-c2ccc(F)cc2)CC1` (centres unmarked), the “hERG current change (%, negative = inhibition) at 10uM” value is on record as -50.5%.
On to `C=CCSc1nc2ccccc2n2cnnc12`, for which the “hERG current change (%, negative = inhibition) at 10uM” value was -18.5%.
Take `CCNC(=S)N1CCN(CCN=CC2=C(O)CC(C)(C)CC2=O)CC1`: the “hERG current change (%, negative = inhibition) at 10uM” value is recorded as -9.75%.
In the case of `CCOc1ccc(C(=S)N2CCN(C)CC2)cc1` it was -82.2%; in that of `COc1cc(NC(=O)CCCN2C(=O)NC(C)(C)C2=O)cc(OC)c1`, 12.2%.
For the compound `Cc1ccc(NC(=O)Cn2c(=O)cnc3ccccc32)cc1S(=O)(=O)N1CCCCC1`, the “hERG current change (%, negative = inhibition) at 10uM” value is -50.8%.
`COc1cc(OC)c(NC(=O)CCc2nc(-c3ccc(C)cc3)no2)cc1Cl`: the “hERG current change (%, negative = inhibition) at 10uM” value is 6.21%.
Turning to `CCOC(=O)c1cc(C(O)(C(=O)OC)C(F)(F)F)c(/N=C/N(C)C)o1` (centres unmarked), the “hERG current change (%, negative = inhibition) at 10uM” value is reported as -6.94%.
Take `CCOCCCN(C)C1CCN(C(=O)c2oc3ccccc3c2NC(=O)Cc2ccc(F)cc2)CC1`: the “hERG current change (%, negative = inhibition) at 10uM” value was -77.8%.
Turning to `O=C(CSc1ncn[nH]1)Nc1cccc(S(=O)(=O)N2CCCCCC2)c1`, the “hERG current change (%, negative = inhibition) at 10uM” value is recorded as -77.1%.
As for `Cc1cc(Br)ccc1NC(=O)CNC(=O)CSc1n[nH]c(N)n1`, the “hERG current change (%, negative = inhibition) at 10uM” value stood at 18.5%.
Take `COc1ccc(S(=O)(=O)N(Cc2cccnc2)Cc2cc3ccccc3[nH]c2=O)cc1`: the “hERG current change (%, negative = inhibition) at 10uM” value is on record as -18.6%.
Consider `CC(C)c1nc(SCC(=O)NCc2ccccc2)n[nH]1`, for which the “hERG current change (%, negative = inhibition) at 10uM” value turned out to be 2.8%.
As for `CCN1CCN(C(=O)/C=C/c2ccc(F)cc2)CC1`, the figure is -43.2%; as for `COc1ccccc1-n1cnc2cc(NS(=O)(=O)c3ccccc3)ccc21`, -57.5%; as for `COc1ccc(CCn2c(-c3ccc(OC)cc3)nc3c(c(=O)c4ccccc4n3C)c2=O)cc1`, 11.4%.
Take `FC(F)(F)c1nnc2c(Sc3ccccc3)nc3ccc(Cl)cc3n12`: the “hERG current change (%, negative = inhibition) at 10uM” value is 12.2%.
`COc1ccc(C2Nc3ccccc3C(=O)N2NC(=O)c2ccccc2)cc1OC` (centres unmarked): the “hERG current change (%, negative = inhibition) at 10uM” value was 3.24%.
With `O=C(CCc1c[nH]c2ccccc12)N/N=C/c1ccc2c(c1)OCO2`, the “hERG current change (%, negative = inhibition) at 10uM” value is given as 6.33%.
With `COc1ccc(OCc2nc(N)nc(Nc3ccccc3)n2)cc1`, the “hERG current change (%, negative = inhibition) at 10uM” value is reported as -4.98%.
Take `COc1ccc2c(-c3ccccc3)cc(SC(C)C(N)=O)nc2c1` (centres unmarked): the “hERG current change (%, negative = inhibition) at 10uM” value is recorded as 19.3%.
On to `CCOc1cc(/C=N/NS(=O)(=O)c2ccc(OC)cc2)ccc1OCCN1CCOCC1`, for which the “hERG current change (%, negative = inhibition) at 10uM” value is -53.8%.
